Source: PubChem BioAssay
This is a sample that favours compounds with a hit; in the whole collection about 3.8% have one here.
697 NFkB inh = inhibitors of PMA/ionomycin-induced NF-kB reporter, 697 cells, primary screen, B-cell NF-kB inhibitor project, cell-based, luminescence, uHTS. 697 B-cell NF-kB luciferase reporter, 16 h. inhibition, % at 4 µM. hit rate 0.33% among 330,000; in the data active = inhibition above about 35%
A1 inh = caspase 3/7 activation in MEF A1-2A-BIM cells, primary screen, A1 inhibitor project, cell-based, luminescence, HTS | Caspase-Glo 3/7 luminescence, 3 h; percent of clofoctol response, vehicle zero | caspase activation, % (concentration not given with the values) | hit rate 0.066% among 330,000;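 active = over half of replicate activation scores above 10%, or exactly half above 10 with the replicate mean above 10; inconclusive = replicate mean below 10 yet half the replicates above 10; inactive = over half of replicates below 10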
Jurkat NFkB inh = inhibitors of induced NF-kB luciferase reporter, primary screen, TCR NF-kB activation inhibitor project, cell-based, luminescence, uHTS; Jurkat, PMA/ionomycin-induced NF-kB luciferase reporter; inhibition, % at 4 µM; hit rate 0.53% among 330,000; in the data active = inhibition above about 50%
NTR1 agonist = agonists of human NTR1, primary screen, imaging, U2OS cells, beta-arrestin-GFP, high content; NTR1-U2OS beta-arrestin-GFP spot imaging, agonist mode; activation, % at 20 µM; Neurotensin receptor type 1 (Homo sapiens), P30989; hit rate 0.17% among 330,000;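 active = activation at or above 40% of the spot to cytoplasm intensity ratio, with at least 20 cells analyzed; inconclusive = wells under 20 cells, flagged as cytotoxic or low count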;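 also: 0% = DMSO without peptide and 100% = 100 nM NTR1 peptide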
Mdm2 MdmX PPI = inhibitors of human Mdm2-MdmX association, primary screen, cell-based, luminescence, split luciferase, SaOS-2, uHTS. SaOS-2 split-luciferase Mdm2/MdmX complementation. inhibition, % at 8 µM. hit rate 3% among 330,000. AID 485346, 2010;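 active = inhibition of at least 50% at 8 µM in the primary screen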
Target sequence (O15151 whole entry, looked up): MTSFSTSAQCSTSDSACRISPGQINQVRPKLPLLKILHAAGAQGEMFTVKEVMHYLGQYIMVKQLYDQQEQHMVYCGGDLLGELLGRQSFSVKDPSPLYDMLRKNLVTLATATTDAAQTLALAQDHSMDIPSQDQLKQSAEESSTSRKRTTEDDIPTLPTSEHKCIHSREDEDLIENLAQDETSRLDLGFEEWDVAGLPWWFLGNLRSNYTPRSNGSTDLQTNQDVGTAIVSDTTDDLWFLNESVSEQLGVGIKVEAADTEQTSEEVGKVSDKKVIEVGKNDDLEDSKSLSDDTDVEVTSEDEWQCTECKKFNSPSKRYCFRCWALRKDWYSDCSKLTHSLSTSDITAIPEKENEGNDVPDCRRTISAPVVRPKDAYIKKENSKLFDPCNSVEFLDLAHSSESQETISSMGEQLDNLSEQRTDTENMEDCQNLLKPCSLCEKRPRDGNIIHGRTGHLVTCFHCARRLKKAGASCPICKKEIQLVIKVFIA
Target sequence (Q00987 whole entry, looked up): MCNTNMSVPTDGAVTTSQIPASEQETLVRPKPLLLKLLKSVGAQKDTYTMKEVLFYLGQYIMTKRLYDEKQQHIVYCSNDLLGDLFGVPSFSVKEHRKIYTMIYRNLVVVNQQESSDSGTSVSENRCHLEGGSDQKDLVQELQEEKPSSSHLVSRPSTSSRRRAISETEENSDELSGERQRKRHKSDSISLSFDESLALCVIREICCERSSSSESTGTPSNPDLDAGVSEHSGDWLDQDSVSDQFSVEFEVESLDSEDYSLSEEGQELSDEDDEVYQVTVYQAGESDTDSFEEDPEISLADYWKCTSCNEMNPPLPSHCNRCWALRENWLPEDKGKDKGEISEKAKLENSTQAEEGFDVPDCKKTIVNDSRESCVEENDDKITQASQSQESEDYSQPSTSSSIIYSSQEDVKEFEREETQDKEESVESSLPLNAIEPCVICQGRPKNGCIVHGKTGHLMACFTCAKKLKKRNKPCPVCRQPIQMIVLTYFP
Beta apoptosis = inhibitors of cytokine-induced beta cell apoptosis, primary screen, luminescence. hit rate 0.8% among 300,000. INS-1E cytokine-induced death, ATP luminescence, 48 h; percent of positive-control rescue, neutral wells zero. AID 435005, 2010. protection from apoptosis, % (test concentration not listed);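 active = Every replicate reaches about 75%, or at least half do and their mean reaches it too, limit read from the data; inconclusive = At least half of replicates reach the limit but their mean does not; inactive = Under half of replicates reach the limit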;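 also: 0% = cytokine-treated negative control wells and 100% = positive control rescue; higher means more ATP so stronger rescue from cytokine killing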
Active calls of the source: *; ? = inconclusive; . = no result given.

SMILES	697 NFkB inh	A1 inh	Jurkat NFkB inh	NTR1 agonist	Mdm2 MdmX PPI	Beta apoptosis
COc1ccc(-c2nn(-c3ccccc3)cc2C(=O)OCC(=O)c2ccc(C)c([N+](=O)[O-])c2)cc1	5	2	7	2	13	101*
COc1cc(-c2csc(N3CCOCC3)n2)cc(OC)c1OC	19	0	4	-2	15	-2
CCN(C(=O)CSc1nc(N)cc(=O)[nH]1)c1c(N)n(Cc2ccccc2)c(=O)[nH]c1=O	18	0	7	-2	-11	0
CCOc1ccc(S(=O)(=O)N2CCC(C(=O)NCC3CCCO3)CC2)cc1Cl (stereo not given)	9	0	0	1	-21	-2
O=C(Cc1ccccc1)N1CCC2(CC1)NCCc1[nH]cnc12	3	-1	9	0	-13	-5
CCOc1c(Br)cc(CNc2ccc(N3CCOCC3)cc2)cc1OC	6	-2	2	2	23	-1
Cc1ccccc1C(=O)Nc1cccc(C(=O)N/N=C/c2cc(Cl)cc([N+](=O)[O-])c2O)c1	-2	-1	8	0	26	101*
Cc1ccccc1Cn1ccc(=NCc2ccccc2)cc1	25	-1	24	2	25	103*
CCCCn1c(N)c(N(C(=O)CSc2nnnn2-c2ccccc2C)C2CCCC2)c(=O)[nH]c1=O	20	.	6	0	-5	.
CCCOc1ccc(N)cc1N	-14	2	-10	0	18	99*
COc1ccc(-n2c(-c3ccc(Br)cc3)c[n+]3c2CCCCC3)cc1	-36	0	26	1	20	111*
CC(=O)Nc1ccc(NC(=O)C(=O)NCC(c2ccco2)N2CCc3ccccc32)cc1 (stereo not given)	-15	32*	-13	1	8	.
O=C(NCCc1ccccc1)[C@@H]1CC=C[C@@H]2CCN(Cc3ccc(Cl)c(Cl)c3)C(=O)[C@@H]21	14	0	15	3	46	99*
CCC(C)N(C(=O)COC(=O)c1nc2nc(C)cc(C)n2n1)C1CCS(=O)(=O)C1 (stereo not given)	-4	1	0	-1	15	-2
COc1ccc(-n2c(CNc3ccc(C)cc3)nnc2SCC(=O)Nc2nc(-c3ccccc3)cs2)cc1	15	0	4	1	34	86*
CN(Cc1ccccc1)S(=O)(=O)c1csc(C(N)=O)c1	-59	0	-7	0	8	-8
CCO[C@H]1OC(C(=O)N2CCN(Cc3ccc4c(c3)OCO4)CC2)=C[C@@H](c2csc3ccccc23)[C@@H]1CCCO	3	0	19	4	33	85*
Cc1ccc(C)c(C(=O)CN2C(=O)c3ccccc3C2=O)c1	6	1	14	-1	-1	-2
COc1ccccc1N1C(C)=CC(=C(C#N)c2nc3ccccc3s2)C=C1C	-34	0	-4	2	37	128*
CCn1c(=O)c(=O)[nH]c2cc(C(=O)NC(C)c3ccc(S(N)(=O)=O)cc3)ccc21 (stereo not given)	-25	-1	-16	0	12	-5
CC(C)CNC(=O)COC(=O)c1c2c(nc3ccccc13)/C(=C/c1cccs1)CC2	.	-1	.	.	.	78*
CCc1nc(SCC(=O)Nc2cc(C)on2)c2c(C)c(C)sc2n1	0	0	2	0	12	1
Cc1ccc(C(=O)CN2C(=O)NC3(CCc4ccccc43)C2=O)s1 (stereo not given)	-12	1	-14	-2	-21	-5
Cc1nc2ccc(NC(=O)c3cc(S(=O)(=O)N(C)c4ccccc4)ccc3Cl)cc2s1	.	0	.	.	.	80*
Fc1cccc(Cl)c1-c1nnc2ccc3ccccc3n12	-80	-1	-12	0	23	101*
SMILES	697 NFkB inh	A1 inh	Jurkat NFkB inh	NTR1 agonist	Mdm2 MdmX PPI	Beta apoptosis
O=C(Nc1ccc(N2CCN(Cc3ccccc3Cl)CC2)cc1)c1cccnc1	-2	0	-2	0	24	78*
C/C(=N\NC(=O)C(C)n1nc(C)c([N+](=O)[O-])c1C)c1ccccc1O (stereo not given)	-4	2	17	2	40	92*
CN(c1ccccc1)S(=O)(=O)c1cccc(C(=O)OCC(=O)Nc2ccc(C(N)=O)cc2)c1	-11	0	-9	3	25	-2
O=[N+]([O-])c1ccccc1S(=O)(=O)N/C(=N/S(=O)(=O)c1ccccc1)c1ccccc1	0	1	1	0	21	-9
CN1CCN(NC(=O)Nc2cccc(F)c2)CC1	4	0	-1	-1	2	0
COc1ccc(OC)c(S(=O)(=O)NC(C)c2ccc(-n3ccnc3)cc2)c1 (stereo not given)	8	13*	3	0	16	-6
CC(NC(=O)C1CCN(S(=O)(=O)c2cc([N+](=O)[O-])ccc2Cl)CC1)c1ccccc1 (stereo not given)	5	0	-17	-3	12	0
CCOC(=O)C1CCN(C(=O)/C=C/c2ccc3c(c2)OCO3)CC1	-72	0	-39	-1	-21	-2
Cc1ccc(S(=O)(=O)Nc2ccc(O)c3ccccc23)c(C)c1	.	1	.	.	.	96*
CC(/C=N/Nc1nc(C)cc(=O)[nH]1)=C\c1ccccc1	7	-1	7	0	4	-6
Cc1ccc(C(=O)NNc2c3ccccc3nc3ccccc23)cc1	11	1	-24	16	1	15
CC(C)c1ccc(S(=O)(=O)N2CCN(C(=O)CCNS(=O)(=O)c3ccccc3F)CC2)cc1	8	1	7	1	11	.
O=C(CCC(=O)N1CCN(c2ccccc2F)CC1)N1CCN(c2ccccc2)CC1	12	9.4*	9	1	30	1
CCCOc1ccc(/C=N/NC(=S)Nc2ccccc2[N+](=O)[O-])c(O)c1	.	1	.	.	.	108*
Cc1ccc(C(=O)NC(=S)/C=C2\N(C)c3ccccc3C2(C)C)cc1	-4	0	41	-3	19	94*
O=c1oc(Cc2ccccc2)nc2ccccc12	-5	-5	-12	-1	-10	1
Cc1nnsc1C(=O)NC1CCCc2c1cnn2-c1ccccc1F (stereo not given)	-20	0	9	-1	1	45
OC(c1cc(-c2ccc(Cl)cc2)nc2ccccc12)C1CCCCN1 (stereo not given)	.	1	.	.	.	121*
Cc1cc(N2CCCC2=O)cc(C)c1S(=O)(=O)NCCOc1ccc(C(C)(C)C)cc1	-43	0	6	9	21	109*
